# Bioassay records (PubChem BioAssay)
# Most compounds without a hit are left out; they make up all but 19% or so of the library.
# DT40 TDP1 CPT = growth inhibition of DT40 Tdp1-/-;hTDP1 cells with camptothecin (screen for TDP1 inhibitors). chicken DT40 Tdp1-/-;hTDP1 cells + 20 nM CPT, ATP luminescence, 48 h. Potency, µM (series often up to 46.2 µM), most hits filed as inhibitors. hit rate 12% among 420,000; note: nearly all actives have a fitted effect of over 55% in size
#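 Chicken DT40 Tdp1-/- cells stably complemented with human TDP1 were seeded at 400 cells/well in medium containing 20 nM camptothecin, exposed to pin-transferred compounds, and grown at 37 °C for at least 48 hr. Viability was read as ATP luminescence.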
# IL1B secr inh = blocks inflammasome-driven IL-1 beta release. THP-1 LPS/ATP IL-1B secretion, AlphaLISA, 16 h; hits give low values. hit rate 4.7% among 360,000. activity change, % at 57.5 µM. AID 743279; in the data active = activity change below about -50%; inconclusive = mostly about -30% to -49%
#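 Secreted IL-1B measured by AlphaLISA bead assay after 16 h compound exposure of THP-1 cells; compounds (final up to 57.5 uM) added 1 h before LPS (250 ng/mL) and ATP (1.25 mM) stimulation; lower signal means less secretion.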
# DT40 TDP1 no CPT = qHTS for Inhibitors of human tyrosyl-DNA phosphodiesterase 1 (TDP1): qHTS in cells in absence of CPT; hit rate 15% among 420,000; DT40 Tdp1-/- hTDP1 cells, no CPT, ATP luminescence, 48 h; Potency, µM (series often up to 46.2 µM), most hits filed as inhibitors; AID 686978, 2013; note: nearly all actives have a fitted effect of over 55% in size
#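 Growth kinetics read by CellTiter-Glo luminescence after ≥48 hr at 37 °C. Cells: DT40 Tdp1-/- stably carrying human TDP1, 400 per well, compound exposure in the absence of CPT (DMSO vehicle).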
# HepG2 tox = HepG2 cytotoxicity, counter-screen for TGF-b inhibitors; AID 588856; hit rate 0.76% among 410,000; HepG2 CAGA-GFP viability, ATP luminescence, 18 h; Potency, µM (doses to about 46.1 µM), usual class: cytotoxic
#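 HepG2 CAGA-GFP cells (1000/well, DMEM with 1% FBS) received compound, then TGF-beta at 500 pg/mL final, and were incubated 18 hours at 37 degrees C. Viability was read by CellTiter-Glo luminescence. Media-only wells were set as complete cell-killing and DMSO as no toxicity.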
# TGFb SMAD3 inh = TGF-b pathway inhibition; AID 588855; hit rate 1.2% among 410,000; HepG2 CAGA-GFP TGF-b/SMAD3 reporter, GFP fluorescence, 18 h; TGF-beta stimulated, 500 pg/mL final; Potency, µM (top dose mostly 46.1 µM), usual class: inhibitors; note: nearly all actives have a fitted effect of over 65% in size
#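 Cell-based qHTS in HEPG2 carrying a CAGA-GFP Smad reporter; compounds added before 500 pg/mL final TGF-beta, 18 h incubation at 37 degrees C, GFP fluorescence quantified per cell by imaging cytometry.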
# TDP1 block = blocks human tyrosyl-DNA phosphodiesterase 1; Q9NUW8; recombinant TDP1, AlphaScreen DNA substrate cleavage; Potency, µM (top dose mostly 130 µM), actives largely listed as inhibitors; hit rate 0.28% among 350,000; note: nearly all actives have a fitted effect of over 40% in size
# Target sequence (Q9NUW8 whole entry, looked up): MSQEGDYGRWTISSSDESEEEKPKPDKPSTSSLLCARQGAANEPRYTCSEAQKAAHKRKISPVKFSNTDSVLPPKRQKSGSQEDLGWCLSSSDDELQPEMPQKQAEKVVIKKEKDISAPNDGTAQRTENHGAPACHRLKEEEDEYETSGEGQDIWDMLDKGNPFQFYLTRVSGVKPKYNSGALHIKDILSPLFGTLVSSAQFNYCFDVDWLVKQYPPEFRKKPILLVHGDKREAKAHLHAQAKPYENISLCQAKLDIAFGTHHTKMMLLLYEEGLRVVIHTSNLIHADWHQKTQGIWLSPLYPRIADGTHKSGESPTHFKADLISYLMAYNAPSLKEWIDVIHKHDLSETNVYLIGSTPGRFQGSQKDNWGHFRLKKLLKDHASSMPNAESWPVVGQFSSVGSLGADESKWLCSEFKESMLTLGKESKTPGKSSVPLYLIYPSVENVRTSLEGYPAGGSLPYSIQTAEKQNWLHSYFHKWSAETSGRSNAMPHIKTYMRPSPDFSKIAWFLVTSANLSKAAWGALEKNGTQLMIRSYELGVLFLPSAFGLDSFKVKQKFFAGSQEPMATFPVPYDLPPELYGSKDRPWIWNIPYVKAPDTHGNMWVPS
#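 Tdp1 1 nM final; 15 min RT w/ cpd; substrate 15 nM, 5 min; beads 10 ug/ml, 10 min; AlphaScreen read. Neg ctrl: no enzyme.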
# Numbers stand for hits; n = inactive; u = inconclusive; x = no result given; [ ] = another dose, or the depositor's remark. Unless noted, calls come from the whole dose curve; as a rule, active = well fitted curve in the direction sought with a large enough effect; inconclusive = small, poorly fitted or top-dose-only effect, or another doubt; inactive = no such curve, though single readings can be large; an effect the other way counts as inactive or inconclusive.
SMILES,DT40 TDP1 CPT,IL1B secr inh,DT40 TDP1 no CPT,HepG2 tox,TGFb SMAD3 inh,TDP1 block
CC(C)C(NC(=O)C12CC3CC(CC(C3)C1)C2)C(=O)N/N=C/C1=C(N2CCOCC2)C(=C\c2ccc([N+](=O)[O-])cc2)/CC1 (stereo not drawn),n,n,n,n,n,n
CN(C)N1C(N)=C(C#N)C(c2cccc([N+](=O)[O-])c2)C2=C1CC(C)(C)CC2=O (stereo not drawn),n,n,n,n,n,x
CCCNC(=S)NC1CC2CCCC(C1)N2Cc1ccc(F)cc1 (stereo not drawn),u,n,18µM,n,n,n
CCN(CC)CC(O)Cn1c2ccccc2c2ccccc21 (stereo not drawn),n,u,u,n,n,n
CC(=O)NC(c1ccc(F)c(F)c1)c1nc(-c2cccc(C(=O)O)c2)cs1 (stereo not drawn),n,n,n,n,n,x
Cc1ccc2[nH]c(=O)c(CN(Cc3cccs3)Cc3nnnn3Cc3ccccc3)cc2c1,n,u,u,n,u,n
COc1ccc(C2Nc3cccc4cccc(c34)N2)cc1,21µM,n,u,n,n,n
Cn1c(/C=C/c2ccccc2)nc2ccccc21,u,n,16.4µM,n,n,n
Cc1cc(C)c2nc(NC(=O)c3ccc(S(=O)(=O)N4CCC(C)CC4)cc3)sc2c1,n,x,n,n,u,n
COc1ccc(-c2csc(NC(=O)c3cc(C)oc3C)n2)cc1OC,u,-84,18µM,n,n,n
O[C@@H]1C[C@H](c2ccccc2)N(CC2CCCCC2)C[C@H]1n1cc(C2CC2)nn1,n,n,u,n,n,x
COc1ccc(NC(=O)CSc2nc3ccccc3c(=O)n2Cc2cccs2)c(OC)c1,x,x,x,x,x,n
COc1cc(OC)nc(Nc2nc(C(N)Cc3ccc(C(F)(F)F)cc3)cs2)n1 (stereo not drawn),u,-111,u,10µM,u,x
CCN(CC)c1ccc(NC(=O)c2cccn2-c2nnc(N3CCCCC3)s2)c(C)c1,5.2µM,x,5.8µM,n,u,n
O=C(NCCc1ccccc1)C1CCCN(C(=O)Nc2ccc(F)cc2)C1 (stereo not drawn),6.5µM,n,6.5µM,n,n,n
O=C(NCCCN1CCOCC1)c1cccc(S(=O)(=O)Nc2ccccc2Cl)c1,n,n,n,n,n,n
O=C(Nc1cccc(S(=O)(=O)N2CCCCC2)c1)c1ccc(Cl)nc1,21µM,n,15µM,n,n,n
COc1cccc(/C=C/c2ccc3cccc(O)c3n2)c1,u,u,7.3µM,n,n,x
Cc1c(N2C(=O)/C(=C3\C(=O)N(CC(=O)O)c4ccccc43)SC2=S)c(=O)n(-c2ccccc2)n1C,u,n,u,n,n,n
CSc1ccc(C(O)c2ncc(-c3ccc(F)cc3)[nH]2)cc1 (stereo not drawn),29µM,n,15µM,n,n,x
COc1ccc2oc(-c3ccc(C)c(NC(=O)c4ccc5c(c4)OCCO5)c3)nc2c1,u,x,16µM,n,n,n
COc1ccc(Cl)cc1C(=O)Nc1ccc2nc3n(c(=O)c2c1)CCCC3,14.6µM,n,18.4µM,n,n,x
COCCN(C(=O)COC(=O)COc1ccc(Cl)c(C)c1)c1c(N)n(Cc2ccccc2)c(=O)[nH]c1=O,n,n,n,n,n,n
CC(CNC(=S)Nc1cc(F)cc(F)c1)CSc1ccc(Cl)cc1 (stereo not drawn),u,-97,26µM,n,18µM,n
O=C(CN1C(=O)N/C(=C\c2cccn2-c2cccc(C(=O)O)c2)C1=O)Nc1ccccc1F,x,x,x,x,x,n
CN(C)C(=O)c1ccc(-c2cc(Nc3ccccc3)ncn2)cc1,u,x,n,x,x,x
CC(C)CNc1ncnc2c1sc1nc(N3CCOCC3)c3c(c12)CC(C)(C)OC3,u,n,10µM,n,n,n
